Screens deposited in PubChem BioAssay by The Scripps Research Institute Molecular Screening Center.
PAFAH2 inh – inhibitors of human PAFAH2 | 340,000 compounds, 0.99% hits | Q99487 | inhibition, % at 3.39 µM | recombinant PAFAH2, FP-rhodamine activity probe, fluorescence polarization;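 active = inhibition above the mean over all tested compounds plus 3 SD, cut at about 30% in these data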;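 also: inhibitors block probe labeling of enzyme so polarization drops; 0% = enzyme with DMSO and 100% = wells lacking PAFAH2 protein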
PAFAH1B3 FP inh – inhibitors of human PAFAH1B3 | recombinant PAFAH1B3, FP-rhodamine probe, fluorescence polarization | 340,000 compounds, 0.28% hits | inhibition, % at 3.39 µM | Q15102;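 active = inhibition above the screen-wide average of all tested compounds plus 3 SD, cut at about 25% in these data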;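 also: 0% = enzyme with DMSO only and 100% = wells lacking PAFAH1B3 protein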
PP5 primary – PP5 (human) phosphatase inhibition; P53041; purified PP5c, OMFP substrate fluorescence; inhibition, % at 6.7 µM; 320,000 compounds, 0.18% hits; AID 1987;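 active = inhibition above the campaign's mean inhibition across all tested compounds plus 3 SD, cut at about 9.5% in these data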;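 also: 0% = DMSO only and 100% = 100 µM cantharidin control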
Target sequence (P53041 whole entry, looked up): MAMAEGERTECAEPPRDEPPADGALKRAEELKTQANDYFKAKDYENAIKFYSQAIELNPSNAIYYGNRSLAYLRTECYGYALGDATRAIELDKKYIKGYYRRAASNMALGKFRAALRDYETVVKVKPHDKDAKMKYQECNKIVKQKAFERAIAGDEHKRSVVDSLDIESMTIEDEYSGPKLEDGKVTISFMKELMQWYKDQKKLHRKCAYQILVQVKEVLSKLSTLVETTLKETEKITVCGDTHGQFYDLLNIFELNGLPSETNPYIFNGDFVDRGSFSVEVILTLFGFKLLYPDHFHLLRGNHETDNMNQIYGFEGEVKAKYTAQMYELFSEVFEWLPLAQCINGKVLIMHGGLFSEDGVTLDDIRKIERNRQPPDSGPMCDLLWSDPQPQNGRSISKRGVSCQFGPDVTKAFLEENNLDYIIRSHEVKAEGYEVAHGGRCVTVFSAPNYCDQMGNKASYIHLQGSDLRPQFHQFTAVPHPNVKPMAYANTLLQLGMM
PP1 inh – blocks human PP1-alpha phosphatase, a PP5 counter-screen; 320,000 compounds, 0.9% hits; purified PP1alpha, OMFP fluorescence; P62136; inhibition, % at 6.7 µM; AID 2235;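 active = inhibition above the mean inhibition of all tested compounds plus 3 SD, computed separately for each screening campaign, cut at about 15% in these data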
pPAFAH FP inh – inhibitors of human plasma PAF acetylhydrolase (pPAFAH); Q13093; recombinant pPAFAH, FP-rhodamine probe fluorescence polarization; inhibition, % at 3.39 µM; 330,000 compounds, 1.5% hits;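 active = inhibition above the mean inhibition across the screen plus 3 SD, cut at about 25% in these data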;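 also: inhibitors block binding of the rhodamine activity-based probe so polarization drops; 0% = enzyme with DMSO and 100% = wells lacking pPAFAH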
PAFAH1B2 FP inh – PAFAH1B2 (human) inhibition | P68402 | recombinant PAFAH1B2, FP-rhodamine activity probe, fluorescence polarization | inhibition, % at 3.39 µM | 340,000 compounds, 1.2% hits;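 active = inhibition above the mean of all tested compounds plus 3 SD, cut at about 24% in these data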;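 also: 0% = enzyme with DMSO and 100% = wells lacking PAFAH1B2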
pPAFAH confirm – confirmation of human plasma PAF acetylhydrolase (pPAFAH) inhibitors | shares compounds with pPAFAH FP inh | recombinant pPAFAH, FP-Rh probe fluorescence polarization | inhibition, % at 3.39 µM | 2,300 compounds, 72% hits | AID 463230;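 active = mean inhibition of the triplicate above the hit cutoff set for the earlier primary screen, cut at about 25% in these data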;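 also: 0% = enzyme with DMSO and 100% = wells lacking pPAFAH enzyme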
* = called active by the depositor. The list is not random: actives were taken first. Their share in the collection is about 3.4%.

How did Cc1ccc(-c2cc(-c3ccccc3)cc(-c3ccccc3)[n+]2-c2ccc(C(=O)O)cc2)cc1 do in these assays?
PAFAH2 inh: 10; PAFAH1B3 FP inh: 6; PP5 primary: 2; PP1 inh: 0; pPAFAH FP inh: 38*; PAFAH1B2 FP inh: 9; pPAFAH confirm: 0

Results for CCN(CCO)c1ccc(N=Cc2c(O)n(C)c(=S)[nH]c2=O)cc1 ?
PP5 primary: 3; PP1 inh: 4; pPAFAH FP inh: 37*; pPAFAH confirm: 3

Results for C=CCn1c(O)c(C(C)=Nc2ccc(NC(C)=O)cc2)c(=O)[nH]c1=O ?
PAFAH2 inh: -4; PAFAH1B3 FP inh: 3; PP5 primary: -1; PP1 inh: -2; pPAFAH FP inh: 3; PAFAH1B2 FP inh: -2

How did Cc1ccc(CS(=O)(=O)Cc2ccc(C(=O)N3CCC4(CC3)OCCO4)o2)cc1 do in these assays?
PAFAH2 inh: 12; PAFAH1B3 FP inh: 2; PP5 primary: -1; PP1 inh: -2; pPAFAH FP inh: 40*; PAFAH1B2 FP inh: 3; pPAFAH confirm: 32*

Results for CCCCn1nc(C)c(C(=O)O)c1Cl ?
PAFAH2 inh: 2; PAFAH1B3 FP inh: -2; PP5 primary: 4; PP1 inh: -6; pPAFAH FP inh: -3; PAFAH1B2 FP inh: 0

What do the screens show for `COc1cc2c(cc1OC)C(c1c(O)n(CCc3ccccc3)c(=S)[nH]c1=O)NCC2` (centres undefined)?
PP5 primary: -6; PP1 inh: -2; pPAFAH FP inh: -11

What do the screens show for `O=C(COC(=O)Cc1ccccc1)Nc1cc(S(=O)(=O)N2CCOCC2)ccc1N1CCCC1`?
PAFAH2 inh: 9; PAFAH1B3 FP inh: 2; PP5 primary: 0; PP1 inh: -1; pPAFAH FP inh: 39*; PAFAH1B2 FP inh: 4; pPAFAH confirm: 39*

Results for COc1ccc(-n2c(/C=C/c3ccc(O)c(O)c3)nc3ccccc3c2=O)cc1 ?
PAFAH2 inh: 5; PAFAH1B3 FP inh: 4; PP5 primary: 1; PP1 inh: -2; pPAFAH FP inh: 37*; PAFAH1B2 FP inh: -2; pPAFAH confirm: 46*

Results for Clc1ccc2c(c1)C(OC1CN3CCC1CC3)c1ccccc1CS2 (centres undefined) ?
PAFAH2 inh: 7; PAFAH1B3 FP inh: 3; PP5 primary: 2; PP1 inh: -2; pPAFAH FP inh: -2; PAFAH1B2 FP inh: 0

Results for CC1CCN(C(CC(=O)c2ccccc2)C(=O)c2ccccc2)CC1 (centres undefined) ?
PAFAH2 inh: 1; PAFAH1B3 FP inh: -6; PAFAH1B2 FP inh: 4

What do the screens show for `COc1ccccc1NC(=O)COC(=O)c1cc(C)n(C2CC2)c1C`?
PAFAH2 inh: 4; PAFAH1B3 FP inh: 2; pPAFAH FP inh: 3; PAFAH1B2 FP inh: 2

Results for COC(=O)C1=C(C)OC(N)=C(C#N)C12C(=O)Nc1ccccc12 (centres undefined) ?
PAFAH2 inh: 5; PAFAH1B3 FP inh: 8; PP5 primary: -1; PP1 inh: 1; pPAFAH FP inh: 6; PAFAH1B2 FP inh: -2

Results for Cc1ccsc1/C=C1\C(=O)NC(=S)N(C)C1=O ?
PAFAH2 inh: 1; PAFAH1B3 FP inh: 0; PP5 primary: 1; PP1 inh: -8; pPAFAH FP inh: 3; PAFAH1B2 FP inh: 3

How did CNc1ccc2oc(C[C@H]3O[C@@]4(CC[C@H]3C)O[C@H]([C@H](C)C(=O)c3ccc[nH]3)[C@H](C)C[C@H]4C)nc2c1C(=O)O do in these assays?
PAFAH2 inh: -1; PAFAH1B3 FP inh: 10; PP5 primary: 5; PP1 inh: 17*; pPAFAH FP inh: 38*; PAFAH1B2 FP inh: 4; pPAFAH confirm: 8

Results for CCN(CC)c1ccc(N=Cc2c(O)n(-c3cc(OC)ccc3OC)c(=O)[nH]c2=O)cc1 ?
PAFAH2 inh: -7; PAFAH1B3 FP inh: 0; PP5 primary: 3; PP1 inh: -1; pPAFAH FP inh: 38*; PAFAH1B2 FP inh: 7; pPAFAH confirm: 8

What do the screens show for `O=P(Oc1ccccc1)(Oc1ccccc1)C(O)c1ccc(Cl)cc1` (centres undefined)?
PAFAH2 inh: 14; PAFAH1B3 FP inh: 3; PP5 primary: 2; PP1 inh: 7; pPAFAH FP inh: 8; PAFAH1B2 FP inh: 2

How did O=C(C1CC(c2ccc(F)cc2)=NO1)N1CCC2(CC1)OCCO2 (centres undefined) do in these assays?
PAFAH2 inh: -6; PAFAH1B3 FP inh: 1; PP5 primary: 0; PP1 inh: -2; pPAFAH FP inh: 12; PAFAH1B2 FP inh: 3

How did CCN(CC)c1ccc(N=Cc2c(O)n(Cc3ccco3)c(=O)[nH]c2=O)cc1 do in these assays?
PAFAH2 inh: 10; PAFAH1B3 FP inh: 7; PP5 primary: -1; PP1 inh: 3; pPAFAH FP inh: 46*; PAFAH1B2 FP inh: 3; pPAFAH confirm: 0

How did O=C(N/N=C/c1c(O)n(CCC2=CCCCC2)c(=S)[nH]c1=O)c1ccccc1 do in these assays?
PAFAH2 inh: -1; PAFAH1B3 FP inh: 15; PP5 primary: -1; PP1 inh: 14; pPAFAH FP inh: 52*; PAFAH1B2 FP inh: 29*; pPAFAH confirm: 42*

What do the screens show for `CCOc1ccccc1Oc1coc2cc(OC(=O)N(C)C)ccc2c1=O`?
PAFAH2 inh: -14; PAFAH1B3 FP inh: 1; PP5 primary: 0; PP1 inh: 1; pPAFAH FP inh: 3; PAFAH1B2 FP inh: 7

What do the screens show for `CNc1ccc2nc3ccccc3[n+](C)c2c1`?
PAFAH2 inh: 108*; PAFAH1B3 FP inh: 100*; PP5 primary: 5; PP1 inh: 3; pPAFAH FP inh: 88*; PAFAH1B2 FP inh: 99*; pPAFAH confirm: 81*

How did C[n+]1c2ccccc2nc2ccc(NCCO)cc21 do in these assays?
PAFAH2 inh: 83*; PAFAH1B3 FP inh: 82*; PP5 primary: 6; PP1 inh: 1; pPAFAH FP inh: 72*; PAFAH1B2 FP inh: 72*; pPAFAH confirm: 58*

What do the screens show for `O=C(c1cccs1)c1cn(Cc2ccccc2Cl)c2ccccc12`?
PAFAH2 inh: -9; PAFAH1B3 FP inh: -6; PP5 primary: 3; PP1 inh: -2; pPAFAH FP inh: 71*; PAFAH1B2 FP inh: -5; pPAFAH confirm: 71*

How did O=C(C1CC(c2ccc(Cl)c(Cl)c2)=NO1)N1CCC2(CC1)OCCO2 (centres undefined) do in these assays?
PAFAH2 inh: 41*; PAFAH1B3 FP inh: 2; PP5 primary: 3; PP1 inh: -3; pPAFAH FP inh: 61*; PAFAH1B2 FP inh: 3; pPAFAH confirm: 50*

Results for O=C1c2cccc3cccc(c23)C(=O)N1/N=C/c1c(O)n(-c2ccccc2)c(=O)[nH]c1=O ?
PAFAH2 inh: 3; PAFAH1B3 FP inh: 6; PP5 primary: 3; PP1 inh: 3; pPAFAH FP inh: 2; PAFAH1B2 FP inh: -4

How did N#Cc1ccccc1Cn1cc(C(=O)c2ccccc2F)c2ccccc21 do in these assays?
PAFAH2 inh: -2; PAFAH1B3 FP inh: 5; PP5 primary: 2; PP1 inh: 0; pPAFAH FP inh: 72*; PAFAH1B2 FP inh: -6; pPAFAH confirm: 79*
